Results published in PubChem BioAssay.
Results filed as inconclusive are left out. For part of these data: Potency and affinity values are given separately. Active and inactive are the calls of the source. Unless noted, no rule for the calls is given here.

Legend:
[1] = blockers of polyQ-driven CASP3 activation – cell-based (AID 1583); conditions: polyglutamine-induced caspase-3 activation, cell assay; stronger effect = higher value;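 tested at 10 µM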
[2] = yeast 75Q aggregation reduction – 75Q-TubU reporter (AID 1593); conditions: Yeast 75Q polyglutamine aggregation reporter
[3] = restoration of touch response, mutant HTT neurons – whole organism, C. elegans mechanosensory neurons, N-terminal huntingtin (AID 1599); conditions: C. elegans polyQ-huntingtin mechanosensory neurons, stronger effect = higher value
[4] = blockers of cytochrome c efflux from mitochondria – biochemical, purified mitochondria (AID 1603); conditions: stronger effect = lower value;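 also: mouse liver mitochondria challenged with calcium chloride; signal normalized to the plate average as 100%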
[5] = polyglutamine aggregate formation blockers (AID 1604); conditions: polyglutamine-induced protein aggregation inhibition assay; stronger effect = higher value; tested at 2.5 µM
[6] = glutamate transport activators, MN-1 cells, MN-1 cell line (AID 1612); conditions: MN-1 motor neuron cells, stronger effect = higher value;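 also: tested at 1 µM final; 0% = mean of DMSO vehicle wells on each plate; positive means more glutamate uptake than control and negative means less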
[7] = GFP-Q80 aggregate reduction, neuronal-like cells, cell-based, NGF-treated PC12, GFPQ80 (AID 1614); conditions: PC12 NGF-treated GFP-polyQ80 inclusion reduction;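 also: lower means fewer inclusions and 0 means no inclusions at all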
[8] = 75Q-TubH aggregate inhibition, S. cerevisiae, yeast (AID 1616); conditions: S. cerevisiae 75Q-TubH polyglutamine aggregation suppression; stronger effect = higher value
[9] = compounds altering circadian rhythm period length – cell-based, LOPAC library, luminescence reporter (AID 2774); conditions: circadian reporter cells, at 7 µM, actives lie on both sides;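 also: values are relative to mean of DMSO wells on each plate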
[10] = compounds altering viability of human ES cells (AID 493140); conditions: human embryonic stem cell survival screen; stronger effect = higher value;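 also: cells exposed to compounds for four days before counting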
[11] = target: ATP-dependent translocase ABCB1 (Homo sapiens) (UniProt P08183); test: P-glycoprotein substrate transport blockade – cell-based (AID 377; in the data active = fluorescence slope change above about 50%); conditions: MDR1-expressing cells, fluorescent substrate accumulation slope; stronger effect = higher value; concentration not given here
Sequence of ATP-dependent translocase ABCB1 (Homo sapiens) (P08183 whole entry, looked up): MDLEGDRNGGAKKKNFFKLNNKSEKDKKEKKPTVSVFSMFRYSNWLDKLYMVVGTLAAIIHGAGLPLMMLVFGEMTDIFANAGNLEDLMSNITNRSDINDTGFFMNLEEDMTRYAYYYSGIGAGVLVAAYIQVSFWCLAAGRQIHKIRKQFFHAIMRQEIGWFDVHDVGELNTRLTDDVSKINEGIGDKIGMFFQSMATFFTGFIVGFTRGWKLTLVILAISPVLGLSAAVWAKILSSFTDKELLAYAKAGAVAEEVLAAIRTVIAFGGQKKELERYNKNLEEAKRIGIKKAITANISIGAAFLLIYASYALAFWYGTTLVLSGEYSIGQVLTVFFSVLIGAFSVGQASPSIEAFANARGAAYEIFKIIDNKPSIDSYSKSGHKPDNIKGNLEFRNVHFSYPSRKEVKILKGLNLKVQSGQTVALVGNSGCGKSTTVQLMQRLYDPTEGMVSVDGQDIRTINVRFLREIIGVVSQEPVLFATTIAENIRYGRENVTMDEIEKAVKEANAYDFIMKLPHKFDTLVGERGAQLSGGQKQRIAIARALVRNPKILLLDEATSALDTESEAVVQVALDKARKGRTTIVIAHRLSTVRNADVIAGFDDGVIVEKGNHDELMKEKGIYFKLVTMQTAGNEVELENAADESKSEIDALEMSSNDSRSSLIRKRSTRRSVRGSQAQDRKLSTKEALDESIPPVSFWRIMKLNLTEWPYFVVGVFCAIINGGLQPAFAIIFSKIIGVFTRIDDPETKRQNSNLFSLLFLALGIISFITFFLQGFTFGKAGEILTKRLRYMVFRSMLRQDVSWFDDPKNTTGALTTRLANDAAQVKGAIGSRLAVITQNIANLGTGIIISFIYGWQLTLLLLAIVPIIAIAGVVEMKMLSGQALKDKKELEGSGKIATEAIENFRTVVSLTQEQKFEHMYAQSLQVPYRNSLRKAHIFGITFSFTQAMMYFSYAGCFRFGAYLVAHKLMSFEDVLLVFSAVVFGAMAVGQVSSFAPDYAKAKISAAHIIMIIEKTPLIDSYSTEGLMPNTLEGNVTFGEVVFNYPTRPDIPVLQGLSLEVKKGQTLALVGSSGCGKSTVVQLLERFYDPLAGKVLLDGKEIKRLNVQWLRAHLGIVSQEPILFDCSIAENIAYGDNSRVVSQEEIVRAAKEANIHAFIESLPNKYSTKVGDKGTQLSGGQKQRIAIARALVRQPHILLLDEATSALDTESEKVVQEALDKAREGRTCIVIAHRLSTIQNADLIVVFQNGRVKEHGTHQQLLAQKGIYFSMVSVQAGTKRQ

SMILES | inhibition [1] [%] | score [2] | rescue above control [3] | cytochrome c release ratio [4] | inhibition of aggregation [5] [%] | glutamate uptake change [6] [%] | inclusion score [7] | aggregation suppression score [8] | period change [9] | survival [10] | fluorescence slope change [11]
CN1CCN(CC(=O)N2c3ccccc3C(=O)Nc3cccnc32)CC1 | 9.26 | 1.57 | 18.8 | 1.27 | 63.5 | -10.6 | 2.5 | 1.19 | 0.09 h (inactive) | 8.33 (inactive) | –
CCOC(=O)c1ccc(N)cc1 | -9.37 | 1.06 | -11.4 | 0.65 | 53 | 13.1 | 1.5 | 1.18 | – | 3.58 (inactive) | 53.5% (active)
CC1CCc2cc(F)cc3c(=O)c(C(=O)O)cn1c23 (configuration not stated) | 4.46 | 1.12 | -5.46 | 1.29 | 44.4 | 3.94 | 2 | 0.905 | – | 26.8 (inactive) | 50.2% (active)
O=C(O)c1ccccc1C(=O)Nc1ccc(S(=O)(=O)Nc2nccs2)cc1 | -4.35 | 1.11 | -3.35 | 0.81 | 12.9 | 2.49 | 2 | 1.17 | – | 11.2 (inactive) | 52.9% (active)
CCN(CC)CCNC(=O)c1cc(Br)c(N)cc1OC | 15.4 | 1.41 | 5.76 | 0.92 | 24.2 | -4.45 | 2 | 1.35 | – | 5.42 (inactive) | 8.5% (inactive)
Cn1c(=O)c2c(ncn2CCO)n(C)c1=O | -0.98 | 1.29 | -7.41 | 1.08 | 56.7 | 2.77 | 2 | 1.2 | – | 29.2 (inactive) | 50.2% (active)
Cc1c(N(C)CS(=O)(=O)O)c(=O)n(-c2ccccc2)n1C | -33.9 | 1.22 | 6.62 | 0.55 | 94.4 | -8.12 | 2 | 1.09 | – | 3.25 (inactive) | 12.6% (inactive)
Cc1ccccc1OCC(O)CO (configuration not stated) | 20.6 | 1.31 | -6.62 | 1.09 | 70.4 | 18.9 | 2 | 1.74 | – | 11.9 (inactive) | 59.3% (active)
CCOc1ccc(NC(C)=O)cc1 | -10.9 | 0.84 | -2.44 | 0.87 | -59.3 | -13.8 | 1.5 | 0.296 | – | 8.75 (inactive) | 5.5% (inactive)
CC(C)(Sc1cc(C(C)(C)C)c(O)c(C(C)(C)C)c1)Sc1cc(C(C)(C)C)c(O)c(C(C)(C)C)c1 | -32.2 | 0.29 | -10.5 | 0.46 | 23.1 | -0.51 | 2 | 0.634 | – | 7.33 (inactive) | 6.4% (inactive)
NCCCC[C@H](N[C@@H](CCc1ccccc1)C(=O)O)C(=O)N1CCC[C@H]1C(=O)O | -0.18 | 0.98 | -7.67 | 1.03 | 45.6 | 1.96 | 2 | 0.836 | – | 16.8 (inactive) | 60.6% (active)
O=C(Cn1ccnc1[N+](=O)[O-])NCCO | -0.7 | 1.21 | -3.38 | 0.82 | 62.1 | 16.4 | 2 | 0.925 | – | 5.17 (inactive) | 10% (inactive)
CN1CCC(OC(c2ccccc2)c2ccccc2)CC1 | -34.9 | 1.74 | -9.83 | 1.09 | 81.6 | 17.3 | 2 | 1.27 | – | 4.58 (inactive) | 7.9% (inactive)
NC(N)=NCCN1CCCCCCC1 | 22.4 | 1.49 | -4.52 | 1.17 | 35.2 | -19.4 | 2 | 1.06 | – | 13.9 (inactive) | 125% (active)
CC(=O)NO | 31.8 | 1.13 | -5.59 | 0.77 | 58.3 | 11.3 | 2 | 1.09 | – | – | 25.2% (inactive)
Cc1onc(-c2ccccc2Cl)c1C(=O)N[C@@H]1C(=O)N2[C@@H]1SC(C)(C)[C@@H]2C(=O)O | -3.1 | 1.4 | 1.76 | 1.27 | 77 | -4.39 | 2 | 1.08 | – | 24.6 (inactive) | 68% (active)
Cc1ccnc(NS(=O)(=O)c2ccc(N)cc2)n1 | 3.68 | 0.98 | 11.1 | 0.88 | 38 | -29.5 | 2 | 1.19 | – | 6.5 (inactive) | 18.7% (inactive)
c1ccc(CN(CC2=NCCN2)c2ccccc2)cc1 | 9.99 | 1.33 | -13.1 | 1.08 | 71.4 | 16 | 2 | 1.29 | – | 15 (inactive) | 118% (active)
Cc1ccccc1N1C(=O)c2cc(S(N)(=O)=O)c(Cl)cc2NC1C (configuration not stated) | 19.1 | 1.21 | 6.73 | 0.86 | 4.55 | 2.13 | 2 | 1.18 | – | 25.6 (inactive) | 79.4% (active)
COc1cnc(NS(=O)(=O)c2ccc(N)cc2)nc1 | 4.47 | 1.34 | -2.23 | 0.79 | 77.5 | -0.58 | 2 | 1.45 | – | 4.42 (inactive) | 9.5% (inactive)
O=C(O)c1ccccc1Nc1cccc(C(F)(F)F)c1 | -0.73 | -0.37 | 3.52 | 1.3 | 73.1 | -15.4 | 2 | -0.092 | – | 25.2 (inactive) | 92.3% (active)
CCCN(CCC)C(=O)C(CCC(=O)O)NC(=O)c1ccccc1 (configuration not stated) | 14.9 | 1.14 | -3.65 | 1.15 | 68.3 | 11.9 | 1 | 1.2 | 0.02 h (inactive) | 19.6 (inactive) | –

SMILES | inhibition [1] [%] | score [2] | rescue above control [3] | cytochrome c release ratio [4] | inhibition of aggregation [5] [%] | glutamate uptake change [6] [%] | inclusion score [7] | aggregation suppression score [8] | period change [9] | survival [10] | fluorescence slope change [11]
CN(C)CCC(c1ccccc1)c1ccccn1 (configuration not stated) | 12.1 | 1.44 | -9.39 | 1 | -15.2 | 24.1 | 2 | 1.23 | -0.08 h (inactive) | 15 (inactive) | –
CC(C)(Oc1ccc(Cl)cc1)C(=O)O | 17.7 | 1.27 | 11.6 | 1.13 | 38.2 | 12.1 | 2 | 1.01 | – | 4.75 (inactive) | 21.7% (inactive)
COc1ccc(NS(=O)(=O)c2ccc(N)cc2)nn1 | 24 | 1.56 | 12.3 | 0.95 | -3.03 | 8.78 | 2 | 1.18 | – | – | -40.8% (inactive)
NCCCCCC(=O)O | -5.51 | 1.37 | 1.88 | 1.36 | 75.6 | -5.97 | 2 | 1.27 | 0.065 h (inactive) | 2 (inactive) | –
CCOc1ccc(Cc2nccc3cc(OCC)c(OCC)cc23)cc1OCC | 34.8 | 1.54 | -2.91 | 1.13 | -10.6 | 33.7 | 2 | 1.07 | – | 5.17 (inactive) | 86.8% (active)
Cc1ccc(C(=O)c2ccc(CC(=O)O)n2C)cc1 | 3.78 | 1.04 | -3.75 | 1.04 | 23.8 | 12.3 | 2 | 0.801 | – | 3.83 (inactive) | 69.6% (active)
CN1CCOC(c2ccccc2)c2ccccc2C1 (configuration not stated) | 4.24 | 1.08 | -6.88 | 0.83 | 74.7 | 0.43 | 1.5 | 1.44 | – | 21.3 (inactive) | 5.9% (inactive)
Cn1cnc2c1c(=O)[nH]c(=O)n2C | 30.4 | 1.43 | -0.5 | 0.76 | 28.1 | -19.3 | 1.5 | 1.09 | -0.055 h (inactive) | 3.33 (inactive) | –
Nc1ccc(S(=O)(=O)NC(=O)c2ccccc2)cc1 | 20.3 | 1.2 | -4.53 | 0.95 | 47.9 | -23.6 | 2 | 1.16 | – | 3 (inactive) | 30% (inactive)
CCN(CC)C(=O)N1CCN(C)CC1 | 14.8 | 1.32 | -3.55 | 0.61 | 85.9 | -11.4 | 2 | 1.44 | – | 18.8 (inactive) | 25.5% (inactive)
CCOC(=O)[C@H](CCc1ccccc1)N[C@@H](C)C(=O)N1CCC[C@H]1C(=O)O | 21.1 | 1.21 | 6.04 | 1.13 | 72.2 | -6.34 | 2 | 1.1 | – | – | 54.7% (active)
CC1=C(C(=O)O)N2C(=O)[C@@H](NC(=O)[C@H](N)c3ccc(O)cc3)[C@H]2SC1 | -20.4 | 1.38 | 2.74 | 0.96 | 74.6 | -6.33 | 2.5 | 1.47 | – | 5 (inactive) | –
Cc1cc(=O)n(-c2ccccc2)n1C | 22 | 1.07 | 2.73 | 1.13 | 22.2 | -12.9 | 2 | 1.35 | – | 27 (inactive) | –
O=C(COc1ccc(Cl)cc1)N1CCN(Cc2ccc3c(c2)OCO3)CC1 | 60.9 | 1.15 | 29.5 | 1.17 | 63.9 | 0.58 | 2.5 | 1.39 | – | 7.17 (inactive) | 134% (active)
C[N+]12CCC(CC1)C(OC(=O)C(O)(c1ccccc1)c1ccccc1)C2 (configuration not stated) | 10.9 | 1.31 | 14.7 | 1.79 | 73.8 | -0.25 | 2 | 1.21 | – | 4.17 (inactive) | 27.6% (inactive)
CC(C)NCC(O)c1ccc2ccccc2c1 (configuration not stated) | 0.74 | 1.15 | -8.05 | 0.68 | 88 | 6.56 | 2 | 0.983 | – | 5.67 (inactive) | –
CCCCOc1ccc(OCCCN2CCOCC2)cc1 | 9.28 | 1.09 | 8.67 | 0.73 | 65 | 6.69 | 2 | 1.24 | – | 2 (inactive) | 29.5% (inactive)
CCCCOc1ccc(CC(=O)NO)cc1 | -8.34 | 1.21 | -4.19 | 1.09 | 43.1 | 0.25 | 2 | 1.14 | – | 12.2 (inactive) | 103% (active)
CC(=O)NS(=O)(=O)c1ccc(N)cc1 | 11.3 | 1.36 | -14.1 | 1.02 | 48.5 | 16.9 | 2 | 1.16 | – | 17.3 (inactive) | –
CCN(CCCCOC(=O)c1ccc(OC)c(OC)c1)C(C)Cc1ccc(OC)cc1 (configuration not stated) | 24.4 | 1.51 | 1.7 | 0.92 | 65.1 | 1.65 | 2 | 1.35 | – | 13.9 (inactive) | -44.1% (inactive)
CCn1cc(C(=O)O)c(=O)c2cnc(N3CCCC3)nc21 | -13.1 | 0.98 | 7.28 | 1.33 | 85.9 | -9.95 | 2 | 1.27 | – | 4.5 (inactive) | 55.2% (active)
CS(=O)(=O)c1ccc([C@@H](O)[C@@H](CO)NC(=O)C(Cl)Cl)cc1 | -7.88 | 0.79 | -0.62 | 0.72 | 100 | 16.7 | 2 | 0.726 | – | 14.4 (inactive) | –
